Experimental data: PubChem BioAssay (NCATS)
Inconclusive results are not listed. The list shows a part of the results. Active and inactive are the calls of the source. Calls come from the whole dose curve; as a rule, active = well fitted curve in the direction sought with a large enough effect; inconclusive = small, poorly fitted or top-dose-only effect, or another doubt; inactive = no such curve, though single readings can be large; an effect the other way counts as inactive or inconclusive.

Key:
[1] = target: Rap guanine nucleotide exchange factor 3 (Homo sapiens) (UniProt O95398); test: Confirmatory qHTS for agonist of cAMP-regulated guanine nucleotide exchange factor 3 (EPAC1) (AID 1645881);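 note: EPAC1 catalysed release of BODIPY-GDP from Rap1B seen as fluorescence loss; 100% = effect of cAMP agonist control; nearly all actives have a fitted effect of over 75% in size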
[2] = target: Rap guanine nucleotide exchange factor 4 (Homo sapiens) (UniProt Q8WZA2); test: Confirmatory qHTS for agonist of cAMP-regulated guanine nucleotide exchange factor 4 (EPAC2) (AID 1645884);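 note: nucleotide exchange releases bodipy-GDP from Rap1 and this lowers its fluorescence; % is set by controls: 0 for no effect and ±100 for the full control effect; nearly all actives have a fitted effect of over 65% in size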
[3] = target: Rap guanine nucleotide exchange factor 4 (Homo sapiens) (UniProt Q8WZA2); test: Confirmatory qHTS for antagonist of cAMP-regulated guanine nucleotide exchange factor 4 (EPAC2) (AID 1645885); note: nearly all actives have a fitted effect of over 25% in size; note: potency is the fitted concentration of half-maximal effect; for activity change, negative = inhibition: % is set by controls: 0 for no effect and ±100 for the full control effect
[4] = target: Rap guanine nucleotide exchange factor 3 (Homo sapiens) (UniProt O95398); test: Counterscreen qHTS for agonist of cAMP-regulated guanine nucleotide exchange factor 3 (EPAC1) (AID 1645889); note: % of control where 0% means no effect; nearly all actives have a fitted effect of over 40% in size
In short: (§1)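 Rap1B-BODIPY-GDP 250 nM + GDP 50 uM; cpds 7-pt, final 9.74 nM–152 uM (activator mode) or from 7.32 nM upwards (inhibitor mode); RT; FI 480/540 nm at 5 and 30 min, then ± cAMP, reread.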

[5] = target: DNA polymerase eta (Homo sapiens) (UniProt Q9Y253); test: qHTS for Inhibitors of Polymerase Eta: Confirmatory Assay for Cherry-picked Compounds (AID 720502); conditions: Pol eta primer extension, TAMRA/BHQ fluorescence, 10 min; note: potency is the fitted concentration of half-maximal effect
In short: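 The reaction starts with 50 nM final labeled DNA substrate added to Pol eta (10 nM) that had sat with compound for 15 min. TAMRA emission at 598 nm is read at 0 and 10 min.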

[6] = target: Rap guanine nucleotide exchange factor 3 (Homo sapiens) (UniProt O95398); test: Counterscreen qHTS for antagonist of cAMP-regulated guanine nucleotide exchange factor 3 (EPAC1) (AID 1645888);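 note: fluorescence loss as bound BODIPY-GDP is released from Rap1B; % of control where 0% means no effect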
In short: as §1

Sequence of Rap guanine nucleotide exchange factor 3 (Homo sapiens) (O95398 whole entry, looked up): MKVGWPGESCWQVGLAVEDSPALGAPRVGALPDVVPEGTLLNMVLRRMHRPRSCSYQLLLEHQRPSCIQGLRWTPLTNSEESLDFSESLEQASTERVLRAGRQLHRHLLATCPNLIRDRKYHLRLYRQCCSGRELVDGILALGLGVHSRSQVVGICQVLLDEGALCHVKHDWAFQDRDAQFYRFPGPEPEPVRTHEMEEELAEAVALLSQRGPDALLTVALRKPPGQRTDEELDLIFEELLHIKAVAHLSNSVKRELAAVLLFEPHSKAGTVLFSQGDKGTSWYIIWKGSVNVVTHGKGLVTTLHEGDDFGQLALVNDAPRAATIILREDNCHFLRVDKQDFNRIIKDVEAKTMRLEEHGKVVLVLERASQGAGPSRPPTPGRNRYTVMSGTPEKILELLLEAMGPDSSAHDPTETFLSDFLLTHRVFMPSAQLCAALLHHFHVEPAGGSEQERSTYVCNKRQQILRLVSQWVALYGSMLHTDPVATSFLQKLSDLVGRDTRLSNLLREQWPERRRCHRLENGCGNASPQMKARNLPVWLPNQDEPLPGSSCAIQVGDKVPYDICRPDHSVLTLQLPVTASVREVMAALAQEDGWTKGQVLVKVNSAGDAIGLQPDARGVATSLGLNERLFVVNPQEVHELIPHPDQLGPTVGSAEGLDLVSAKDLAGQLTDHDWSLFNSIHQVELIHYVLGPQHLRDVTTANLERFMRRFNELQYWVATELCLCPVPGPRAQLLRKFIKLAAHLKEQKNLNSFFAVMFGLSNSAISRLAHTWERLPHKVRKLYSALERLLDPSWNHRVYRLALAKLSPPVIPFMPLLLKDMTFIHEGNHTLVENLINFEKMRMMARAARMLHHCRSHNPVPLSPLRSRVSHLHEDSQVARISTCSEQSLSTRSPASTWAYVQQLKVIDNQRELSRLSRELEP
Sequence of Rap guanine nucleotide exchange factor 4 (Homo sapiens) (Q8WZA2 whole entry, looked up): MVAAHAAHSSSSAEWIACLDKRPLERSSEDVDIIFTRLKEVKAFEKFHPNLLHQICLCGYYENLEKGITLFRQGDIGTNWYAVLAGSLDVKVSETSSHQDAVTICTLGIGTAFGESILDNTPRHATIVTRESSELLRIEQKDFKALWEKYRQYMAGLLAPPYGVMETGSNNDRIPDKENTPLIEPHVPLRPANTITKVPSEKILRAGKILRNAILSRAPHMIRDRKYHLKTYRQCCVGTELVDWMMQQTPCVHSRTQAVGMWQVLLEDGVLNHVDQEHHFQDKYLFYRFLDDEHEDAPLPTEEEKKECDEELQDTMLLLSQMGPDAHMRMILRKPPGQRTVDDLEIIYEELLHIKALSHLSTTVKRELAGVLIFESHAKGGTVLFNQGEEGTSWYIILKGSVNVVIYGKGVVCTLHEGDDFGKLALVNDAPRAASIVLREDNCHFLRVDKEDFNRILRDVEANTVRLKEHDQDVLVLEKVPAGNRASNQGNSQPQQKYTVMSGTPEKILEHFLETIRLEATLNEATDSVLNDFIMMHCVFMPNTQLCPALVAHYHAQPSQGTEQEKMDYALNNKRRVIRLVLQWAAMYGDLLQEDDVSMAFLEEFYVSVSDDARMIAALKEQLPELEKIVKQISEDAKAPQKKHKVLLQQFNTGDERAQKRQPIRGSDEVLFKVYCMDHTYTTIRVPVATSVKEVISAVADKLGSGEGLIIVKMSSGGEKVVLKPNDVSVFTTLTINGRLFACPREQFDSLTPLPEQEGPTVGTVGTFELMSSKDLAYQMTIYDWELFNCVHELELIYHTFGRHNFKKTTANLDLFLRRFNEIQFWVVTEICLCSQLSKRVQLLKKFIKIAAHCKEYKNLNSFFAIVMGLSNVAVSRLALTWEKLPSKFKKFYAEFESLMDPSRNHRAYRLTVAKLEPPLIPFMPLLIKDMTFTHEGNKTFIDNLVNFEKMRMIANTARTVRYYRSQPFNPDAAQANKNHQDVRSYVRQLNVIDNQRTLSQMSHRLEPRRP
Sequence of DNA polymerase eta (Homo sapiens) (Q9Y253 whole entry, looked up): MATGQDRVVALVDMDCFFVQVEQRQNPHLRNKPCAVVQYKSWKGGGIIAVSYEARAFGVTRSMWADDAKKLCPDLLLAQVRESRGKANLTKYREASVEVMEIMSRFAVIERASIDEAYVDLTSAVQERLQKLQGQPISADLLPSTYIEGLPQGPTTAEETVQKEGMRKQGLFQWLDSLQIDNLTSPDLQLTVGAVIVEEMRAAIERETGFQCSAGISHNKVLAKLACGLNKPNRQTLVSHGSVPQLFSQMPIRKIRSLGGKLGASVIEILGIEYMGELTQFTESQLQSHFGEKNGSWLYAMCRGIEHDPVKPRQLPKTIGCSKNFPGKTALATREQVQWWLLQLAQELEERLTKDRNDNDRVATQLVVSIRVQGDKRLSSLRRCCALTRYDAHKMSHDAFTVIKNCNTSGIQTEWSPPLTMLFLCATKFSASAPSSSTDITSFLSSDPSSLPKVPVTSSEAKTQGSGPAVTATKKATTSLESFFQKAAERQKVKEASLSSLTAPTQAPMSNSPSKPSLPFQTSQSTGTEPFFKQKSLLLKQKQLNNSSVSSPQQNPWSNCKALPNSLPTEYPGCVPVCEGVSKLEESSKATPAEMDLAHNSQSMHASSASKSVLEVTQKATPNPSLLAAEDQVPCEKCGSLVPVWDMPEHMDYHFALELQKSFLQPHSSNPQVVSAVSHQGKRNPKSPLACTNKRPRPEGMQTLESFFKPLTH

CC(C)(C)OC(=O)N1CCC(c2c(C(=O)NCCN3CCC(Cc4ccccc4)CC3)cnn2-c2cccc(Cl)c2)CC1
inactive: Potency [1] | Potency [2] | Potency [3] | Potency [4]

CC(C)CCOP(=O)(c1ccc(N(C)C)cc1)C(O)c1ccc(Cl)cc1Cl (centres undefined)
inactive: Potency [1] | Potency [2] | Potency [4]
active: Potency [3] 19 µM

Cc1oc2ccc(O)c(CN(C)Cc3ccccc3)c2c1C(=O)Nc1cccc(C(F)(F)F)c1
inactive: Potency [1] | Potency [2] | Potency [3] | Potency [4]

C[C@H](CO)N1C[C@H](C)[C@@H](CN(C)Cc2ccc(Cl)c(Cl)c2)Oc2c(NC(=O)CCC(F)(F)F)cccc2C1=O
active: Potency [3] 19 µM
inactive: Potency [1] | Potency [2] | Potency [4]

O=C(NCc1ccc(OC(F)(F)F)cc1)C1CC(c2ccccc2C(F)(F)F)=NO1 (centres undefined)
inactive: Potency [1] | activation [2] 4.05% [at 17.1 µM, percent relative to cAMP agonist control] | Potency [3] | activation [4] 3.19% [at 30.8 µM]

C/C(=N\NS(=O)(=O)c1ccc(C(C)(C)C)cc1)c1ccccc1
inactive: Potency [1] | activation [2] 13.7% [at 17.1 µM, percent relative to cAMP agonist control] | Potency [3] | activation [4] 25% [at 30.8 µM]

CC(=O)N(CCC(c1ccco1)C(C)C)Cc1ccc(Cl)cc1 (centres undefined)
inactive: Potency [1] | Potency [2] | Potency [3] | Potency [4]

O=C(CSc1nnc(-c2cccs2)n1Cc1ccco1)Nc1ccc2c(c1)OCO2
inactive: Potency [1] | Potency [2] | Potency [3] | Potency [4]

CC(C)C(=O)Nc1nc2c(s1)CC(C(C)(C)C)CC2 (centres undefined)
inactive: Potency [1] | Potency [2] | Potency [3] | Potency [4]

C/C(=N\NC(=O)c1ccc(N/N=C(\C)c2ccc(O)cc2)cc1)c1ccc(O)cc1
inactive: Potency [1] | activation [2] 15.6% [at 17.1 µM, percent relative to cAMP agonist control] | Potency [3] | activation [4] 11.7% [at 30.8 µM]

COc1ccc(N2C(=O)Cc3cc(OC)c(OC)cc3C2c2ccc(F)cc2)cc1 (centres undefined)
inactive: Potency [1] | Potency [2] | Potency [3] | Potency [4]

CCCCn1c(CNC(=O)C23CC4CC(CC(C4)C2)C3)nnc1SCC(=O)Nc1nnc(C)s1
inactive: Potency [1] | activation [2] 3.57% [at 17.1 µM, percent relative to cAMP agonist control] | Potency [3] | activation [4] 1.72% [at 30.8 µM]

COc1ccc(N2C(=O)CSC23C(=O)N(Cc2cccc(C(F)(F)F)c2)c2ccccc23)cc1 (centres undefined)
inactive: Potency [1] | Potency [2] | outcome [3] inactive [at 12.7 µM] | Potency [4]

Cc1cccc(N2C(=O)C(O)=C(C(=O)c3cccs3)C2c2cccc(Oc3ccccc3)c2)n1 (centres undefined)
inactive: Potency [1] | Potency [2] | Potency [3] | Potency [4]

CCC/C=C/c1ccc(CN2C(CC(C)C)C(=O)N(Cc3cn(Cc4ccco4)nn3)CCS2(=O)=O)cc1 (centres undefined)
inactive: Potency [1] | Potency [2] | Potency [3] | Potency [4]

CCCC[C@@H]1C[C@H]1[C@@H](NC(=O)c1ccco1)c1ccc(Cl)cc1
inactive: Potency [1] | Potency [2] | Potency [3] | Potency [4]

COc1cc(/C=C(\C#N)C(=O)Nc2ccccc2C(=O)O)cc(Cl)c1OC
inactive: Potency [1] | Potency [2] | Potency [3] | Potency [4]

CN(CC(=O)Nc1ccc(F)cc1)C(=O)COC(=O)C1CCN(c2ccc(C(F)(F)F)cn2)CC1
inactive: Potency [1] | Potency [2] | Potency [3] | Potency [4]

C=CCNC(=O)c1oc2ccc(S(=O)(=O)N(CC)CC)cc2c1C
inactive: Potency [1] | Potency [2] | Potency [3] | Potency [4]

CCOC(=O)c1nc(C)nc(Sc2n[nH]c(-c3cc(Cl)cc(Cl)c3)n2)c1C
inactive: Potency [1] | activation [2] 2.66% [at 17.1 µM, percent relative to cAMP agonist control] | Potency [3] | activation [4] 19.4% [at 30.8 µM]

CCCn1c(/C=C/c2ccco2)nc2ccccc21
inactive: Potency [1] | activation [2] -2.96% [at 17.1 µM, percent relative to cAMP agonist control] | Potency [3] | activation [4] 26.1% [at 30.8 µM]

O=C(Nc1nc(-c2ccco2)c(-c2ccco2)s1)c1ccco1
inactive: Potency [1] | activation [2] 2.72% [at 17.1 µM, percent relative to cAMP agonist control] | Potency [3] | activity change, negative = inhibition [6] 0.168% [at 30.8 µM]
active: Potency [5] 26.9 µM

CC(C)CCOP(=O)(c1ccc(N(C)C)cc1)C(O)c1c(Cl)cccc1Cl (centres undefined)
inactive: Potency [1] | activation [2] 13.3% [at 17.1 µM, percent relative to cAMP agonist control] | Potency [3] | activation [4] 2.73% [at 30.8 µM]

CCc1ccc2c(c1)NC(=O)C2(C)Cc1ccc(C(F)(F)F)o1 (centres undefined)
inactive: Potency [1] | Potency [2] | Potency [3] | Potency [4]

O=S(=O)(c1ccc2nc(-c3ccco3)c(-c3ccco3)nc2c1)N1CCOCC1
inactive: Potency [1] | activation [2] 6.85% [at 17.1 µM, percent relative to cAMP agonist control] | Potency [3] | activation [4] 21.3% [at 30.8 µM]

CC1CN(C(=O)c2ccc(-c3cccc(C(F)(F)F)c3)o2)CC(C)O1 (centres undefined)
inactive: Potency [1] | activation [2] 6.74% [at 17.1 µM, percent relative to cAMP agonist control] | Potency [3] | activation [4] 1.55% [at 30.8 µM]

N#C/C(=N\Nc1cccc(C(F)(F)F)c1)C(=O)c1ccsc1
inactive: Potency [1] | Potency [2] | Potency [3] | Potency [4]

CCN(Cc1ccccc1)S(=O)(=O)c1cc2c3c(c1)CCN3C(=O)CC2
inactive: Potency [1] | activation [2] 0.922% [at 17.1 µM, percent relative to cAMP agonist control] | Potency [3] | activation [4] -5.83% [at 30.8 µM]

O=C(O)CN1C(=O)/C(=C\c2cccc(OCc3ccc(F)cc3)c2)SC1=S
inactive: Potency [1] | activation [2] 1.62% [at 17.1 µM, percent relative to cAMP agonist control] | Potency [3] | activation [4] 14.2% [at 30.8 µM]

CCCc1nc2ccc(C(=O)OC)cn2c1Cc1ccccc1C(F)(F)F
active: Potency [3] 30.1 µM
inactive: Potency [1] | Potency [2] | Potency [4]

CC1(C)CC(CCN(Cc2ccccc2)C(=O)c2ccco2)(c2ccccc2)CCO1 (centres undefined)
inactive: Potency [1] | Potency [2] | Potency [3] | Potency [4]

CCOC(=O)N1CCC2CC1c1cc(-c3cccc(OC)c3)ccc12 (centres undefined)
inactive: Potency [1] | Potency [2] | Potency [3] | Potency [4]

CC(C)(C)c1ccc(C(=O)N2CCCC(c3nc4c(nnn4Cc4cccc(F)c4)c(=O)[nH]3)C2)cc1 (centres undefined)
inactive: Potency [1] | Potency [2] | outcome [3] inactive [at 12.7 µM] | Potency [4]

CCC[C@H]1CC(=O)C=C(c2ccsc2)ON1C(=O)OC(C)(C)C
inactive: Potency [1] | Potency [2] | Potency [3] | Potency [4]

Cc1cc(C)c(OCC(=O)N(Cc2ccco2)Cc2ccco2)c(C)c1
inactive: Potency [1] | Potency [2] | Potency [3] | Potency [4]

Nc1cc(OC(=O)c2cccs2)nn1S(=O)(=O)c1ccc(F)cc1
inactive: Potency [1] | Potency [2] | Potency [4]
active: Potency [3] 84.9 µM

CCN(C(=O)Cn1c(=O)oc2cc(Cl)ccc21)c1cccc(C(F)(F)F)c1
inactive: Potency [1] | Potency [2] | Potency [3] | Potency [4]
